Screens as filed in PubChem.
Chronic BCR inh: qHTS Assay to Find Inhibitors of Chronic Active B-Cell Receptor Signaling. 340,000 compounds, 0.05% hits. ABC-DLBCL IkBa-CBG/CBR reporter, luminescence ratio, 4 h. Potency, µM (doses to about 46.1 µM), inactives show at the highest dose activity change, negative = inhibition, usual class: inhibitors; active means well fitted inhibition curve with a large enough effect in the signal ratio, with a control signal flat, not every such curve was filed as active; inconclusive means small, poorly fitted or top-dose-only effect, or effect the other way, or a change in a side signal; the % refers to the signal ratio;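 further: potency means the concentration at half of the fitted maximal effect; plate controls were basal doxycycline-induced cells for no effect and cells given 10 µM MG132 for full effect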
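Compounds up to 46 uM were incubated four hours with TMD8 cells whose green CBG68 luciferase is fused to IkappaBalpha; red CBR luminescence normalised the signal, and concentration-effect curves were fitted to fusion, red and ratio data.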
TCR activator: Activators of T cell receptors: qHTS campaign; primary human leukocytes, anti-CD3, IL-2 HTRF, 48 h; Potency, µM (highest dose often 9.22 µM), without a hit: at the highest dose activation of IL-2 secretion, most hits filed as activators; 330,000 tested, under 10 active; AID 504894, 2011; further: % of control where 0% means no effect
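Activity was scored as IL-2 release from primary human leukocytes given only a TCR signal (a-CD3 beads) plus compound for 48 hr. Detection used a two-antibody HTRF format read at 665nm.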
S-ASM inh: Inhibitors of Secretory Acid Sphingomyelinase (S-ASM): qHTS | Sphingomyelin phosphodiesterase (Homo sapiens), P17405 | placental ASM, HMU-PC fluorogenic substrate, 60 min | Potency, µM (top dose mostly 57.5 µM), inactives show top-dose activity change, negative = inhibition, usual class: inhibitors | 340,000 compounds, 0.006% hits | AID 504937, 2011; further: potency means the concentration at half of the fitted maximal effect
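Fluorogenic HMU-PC substrate (9 uM final) is turned over by placental ASM in 60 min at 37 C after a 10 min compound preincubation. Reaction ended by alkaline stop (pH 10), with fluorescence read at 386/447 nm.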
Tb PFK inh: qHTS Assay to Find Inhibitors of T. brucei phosphofructokinase; Potency, µM (highest dose often 57.5 µM), for the others: top-dose activity, negative = inhibition, usual class: inhibitors; AID 485367, 2010; ATP-dependent 6-phosphofructokinase (Trypanosoma brucei brucei), O15648; T. brucei PFK, ADP-Glo luminescence; 330,000 compounds, 0.17% hits;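 further: potency means the concentration at half of the fitted maximal effect; 0% = uninhibited 1x PFK enzyme wells and -100% = no-enzyme wells; nearly all actives have a fitted effect of over 60% in size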
Target sequence (O15648 whole entry, looked up): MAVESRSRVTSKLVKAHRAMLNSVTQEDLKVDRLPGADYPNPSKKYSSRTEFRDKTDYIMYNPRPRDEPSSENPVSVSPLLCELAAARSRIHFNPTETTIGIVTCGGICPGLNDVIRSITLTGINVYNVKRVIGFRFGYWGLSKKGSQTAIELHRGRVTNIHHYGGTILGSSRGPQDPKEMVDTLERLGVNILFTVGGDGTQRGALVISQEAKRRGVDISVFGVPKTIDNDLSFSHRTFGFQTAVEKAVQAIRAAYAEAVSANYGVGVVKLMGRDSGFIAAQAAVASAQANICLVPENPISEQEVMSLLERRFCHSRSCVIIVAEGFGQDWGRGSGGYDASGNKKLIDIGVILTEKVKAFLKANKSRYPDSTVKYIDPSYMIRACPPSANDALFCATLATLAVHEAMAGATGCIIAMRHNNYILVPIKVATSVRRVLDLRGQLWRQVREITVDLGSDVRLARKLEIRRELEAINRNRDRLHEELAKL
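1.25 nM PFK with 0.5 mM F6P and 0.1 mM ATP in 0.1 M TEA pH 8.0, 5 mM MgCl2, incubated 45 min at room temperature; ADP measured by ADP-Glo luminescence; compounds titrated up to 57 uM.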
CCT modulator: High-Throughput Screening for Modulators of Cytosolic Chaperonin Activity; 360,000 compounds, 0.3% hits; activity change, % (test concentration not listed), hits read low; purified chaperonin ATPase assay, HTRF ADP detection, 30 min; in the data active means activity change below about -30%; further: on the % scale 0 is the no-effect control and ±100 the full control effect
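ATPase activity: ADP formed was measured by HTRF Transcreener (665/615 nm ratio) after 30 min at 37 deg C with 10 uM ATP. Compounds screened at one 76 uM concentration against 40 or 20 nM TRiC in Tris pH 7.4/KCl/MgCl2/DTT buffer.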
Numbers without * were called inactive; i = inactive; ? = inconclusive; / = no result shown; ! = not active in a repeat; [ ] = dose if it differs, or a comment. In the library only some 0.49% were active in any assay of this set; here they are far more common. Unless noted, the call rests on the fitted dose curve; in most records, active means well fitted curve in the direction sought with a large enough effect; inconclusive means small, poorly fitted or top-dose-only effect, or another doubt; inactive means no such curve, though single readings can be large; an effect the other way counts as inactive or inconclusive.

SMILES | Chronic BCR inh | TCR activator | S-ASM inh | Tb PFK inh | CCT modulator
O=C(CCC1N=C2c3ccccc3N=C(SCc3cccc(F)c3)N2C1=O)NCCc1ccccc1 (stereo unspecified) | 9% | / | / | / | /
COc1ccc(NC(=O)c2cc3c(=O)n(C)c4cc(Cl)ccc4c3s2)cc1Cl | 9% | / | / | / | /
Fc1ccc(NCc2cccnc2)cc1 | -20% | / | 1% | ? | 1
COc1ccc(NC(=O)CSc2nnc(C)n2Cc2ccccc2)cc1 | 0% | 0% | 2% | -2% | -11
Cc1cc(S(=O)(=O)NC2CCCCC2)ccc1OCC(=O)N1CCOCC1 | 19% | / | 4% | 3% | -67*
O=C(Nc1nc2ccccc2[nH]1)c1ccc(F)c(S(=O)(=O)N2CCOCC2)c1 | ? | 7%[46.1 µM] | -3% | 11% | -44*
NS(=O)(=O)c1ccc(NC(=O)COC(=O)c2cc(Cl)ccc2[N+](=O)[O-])cc1 | 1% | -8% | 4% | -4% | -18
Cc1ccc([C@H]2C[C@H](n3cc(C4CC4)nn3)[C@@H](O)CN2CC2CCCCC2)cc1 | / | / | / | / | 0
O=C1c2oc3ccccc3c(=O)c2C(c2ccccc2)N1Cc1ccc2c(c1)OCO2 (stereo unspecified) | 6% | / | / | / | /
Cc1c(C(=O)N2CCOCC2)c(S(=O)(=O)Nc2ccccc2)c(C)n1C | ? | 6% | 2% | 10% | -53*
O=C(Cn1cnc2ccccc2c1=O)Nc1ccccc1N1CCOCC1 | 1% | 0% | 0% | 1% | -75*
CC(C)c1ccc(NC(=O)c2ccc(F)c(S(=O)(=O)N3CCc4ccccc4C3)c2)cc1 | 13% | / | / | / | /
CCCC[C@]12Cc3cc(C#N)ccc3C(O1)c1c(cc(-c3ccccc3)oc1=O)O2 | ? | / | / | 2%[11.5 µM] | /
COc1cc(NC(=O)c2csc(-c3ccncc3)n2)cc(C(=O)Nc2cccc(C(F)(F)F)c2)c1 | 4% | 4% | -24% | 3% | -35*!
COc1cccc(C=Nc2cc(C)cc(C)c2)c1O | -2% | -9%[46.1 µM] | 2% | -1% | 1
COc1ccc(NC(=O)CSc2nc3ccc(Nc4nc(N5CCOCC5)nc(N5CCOCC5)n4)cc3s2)cc1 | -15% | -6% | -1% | 1% | -75*
Cc1ccccc1C(=O)NCc1ccc2c(c1)CCN2C(=O)c1ccccc1 | -10% | / | / | / | /
COc1ccc2[nH]c3c(NCCN(C(C)C)C(C)C)ncnc3c2c1 | -5% | 0% | 20% | -2% | -52*
C=CCn1c2ccccc2c2nnc(SCC(=O)O)nc21 | 0% | / | 2% | -3% | -43*
Cc1ccccc1NC(=O)CC(C)S(=O)(=O)c1ccc2c(c1)NC(=O)CO2 (stereo unspecified) | ? | 3% | 0% | -4% | -63*
COc1ccc([C@]23Cc4cc(C#N)ccc4C(O2)C2=C(CC4(CCCCC4)OC2=O)O3)cc1 | 24%[9.22 µM] | / | / | 3%[11.5 µM] | /
COc1cccc(COC(=O)C2CCN(S(=O)(=O)c3ccc(F)cc3)CC2)c1OC | -5% | -2% | -3% | 0% | -1
COc1ccc(CCNC(=O)c2ccc(N3CCCC3=O)cc2)cc1OC | 1% | 0% | 4% | -11% | -32*
COC(=O)c1cc(S(=O)(=O)Nc2nn(C)c3ccccc23)oc1C | -19% | 1% | -2% | -4% | -43*
COc1ccc(-c2nnc(SCC(=O)Nc3ccc(C)c(Cl)c3)nc2-c2ccc(OC)c(OC)c2)cc1OC | -15% | / | / | / | /
SMILES | Chronic BCR inh | TCR activator | S-ASM inh | Tb PFK inh | CCT modulator
Cc1ccc(Cl)c(NC(=O)COC(=O)c2nn(C)c(=O)c3ccccc23)c1Cl | -3% | / | 0% | 4% | -43*
CCCc1nnc(SCC(=O)N2CCCC2)n1Cc1ccco1 | -2% | 1% | 0% | 2% | -47*
COc1ccc(C)cc1NC1=C(Cl)C(=O)N(C2CCCCC2)C1=O | 19% | 3% | -13% | 1% | -3
COc1ccc2cc(C#N)c(SCC(=O)N3CC(=O)Nc4ccccc43)nc2c1 | ? | 10% | 9% | -3% | -3
O=C(Nc1ccccc1F)c1ccc(O)c2ncccc12 | ? | / | / | -7% | /
COc1ccc(CCNC(=O)c2ccc3c(c2)N(Cc2ccc(Cl)cc2)C(=O)c2ccccc2S3)cc1OC | -4% | / | / | / | /
CC1(C)O[C@@H]2[C@H](O1)[C@@H](CO)O[C@H]2n1cnc2c(=O)[nH]cnc21 | 0% | 4% | 4% | -4% | -49*
Cn1c(=S)c2[nH]c(SCCN)nc2n(C)c1=O | / | 5% | -3% | / | -1
Cc1ccc(C)c(NC(=O)CSc2nnc(NC(=O)Nc3ccccc3)s2)c1 | -2% | / | / | / | /
O=C(O)C1CCCN1S(=O)(=O)c1cc(Cl)ccc1Cl (stereo unspecified) | 0% | -6% | 4% | 2% | -56*
O=C(CSc1nnc(-c2cccnc2)n1Cc1ccco1)c1ccccc1 | ? | 3% | 0% | -8% | -1
c1ccc(NCc2cccnc2)cc1 | 7% | -2% | 3% | -8% | -121*
CS(=O)(=O)N(CC(=O)NCCSC1CCCCC1)c1ccccc1 | -2% | -4% | -5% | 0% | -33*
Cc1cn(C)c(CC(=O)N2CCN(c3ccccc3F)CC2)c1C(=O)O | -14% | / | / | / | /
C/C(=N\N=C1\NC(=O)C(CC(=O)Nc2ccc(C)c(Cl)c2)S1)C(C)(C)C (stereo unspecified) | ? | -3% | -24% | -8% | -44*
CC(=O)c1ccc(N2C(=O)N(Cc3cc(C)ccc3C)c3ccccc3S2(=O)=O)cc1 | 3% | / | / | / | /
COc1ccc(C(=O)Nc2cc(C(=O)O)cc(C(=O)O)c2)cc1Cl | 3% | 4% | 6% | 7% | -1
CC(=O)N1CCN(S(=O)(=O)c2cccc(C(=O)Nc3ccc(OC(F)F)cc3)c2)CC1 | -1% | -8% | 6% | -1% | -39*
Cc1cccc(CC(=O)N2CCC(n3nccc3NC(=O)C3CC3)CC2)c1 | 7% | 7% | 0% | 1% | -56*
CN(C(=O)NC1CCCCC1)[C@H]1C[C@H]2c3[nH]c4ccccc4c3CCN2C(=O)[C@H]1CO | / | / | / | / | -57*
Cc1c(C#N)c2ncn(CCCN(C)C)c(=O)c2n1-c1ccccc1 | 1% | 3% | 1% | 4% | 0
COCCNC(=O)/C(C#N)=C/c1cccc(/C=C(\C#N)C(=O)NCCOC)c1 | 15µM* | 7%[46.1 µM] | 1% | 1% | -2
CCN(CC)CCn1c2c(c(SCC(=O)Nc3cccc(C(F)(F)F)c3)nc1=O)CCC2 | -1% | / | / | / | /
CC(c1cccs1)N(Cc1ccco1)C(=S)Nc1ccc(F)c(Cl)c1 (stereo unspecified) | ? | -3% | 0% | -29% | -59*
